Results filed as inconclusive are left out. Calls of active or inactive are those of the source. How the source made its calls, unless noted: active means hit-call score of the fitted dose curve at least 0.9, where 1 is the maximum; inconclusive means response in the unintended direction; inactive means score below 0.9.

Test [1] is described as follows: BSK_3C_VCAM1: BioMAP Diversity Plus: 3C Assay for Vascular cell adhesion molecule 1 (VCAM1) Biomarker Activity (AID 2282999; active means hit-call score of the fitted dose curve at least 0.9, where 1 is the maximum; inactive means score below 0.9). The conditions noted are these: BioMAP 3C HUVEC, VCAM1 ELISA, cytokine-stimulated; actives raise or lower the signal. The method in brief:
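Activity fitted in both directions relative to DMSO, with ELISA measurement of the surface marker on primary HUVEC (3C) at 24 h post-treatment; parallel SRB staining (0.1% SRB, TCA-fixed, 560 nm) flagged overt cytotoxicity.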
A general note: In an ELISA, binding on a coated surface is turned into a signal by an enzyme label.

Test [2] in a line: BSK_4H_Eotaxin3: BioMAP Diversity Plus: 4H Assay for Eotaxin 3 Biomarker Activity (AID 2283000; active means hit-call score of the fitted dose curve at least 0.9, where 1 is the maximum; inactive means score below 0.9;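 further: CCL26 protein level quantified by ELISA in parallel with SRB cytotoxicity check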). The conditions noted are these: primary human endothelial cells (HUVEC); actives raise or lower the signal. An outline of the steps:
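Endothelial primary cells (human umbilical vein) exposed to compound for 24 h. ELISA detection of Eotaxin-3.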

Read-out in test [3]: Intercellular Adhesion Molecule 1 (ICAM1), ICAM1 (gene 3383)
Kind of test: BSK_3C_ICAM1: BioMAP Diversity Plus: 3C Assay for Intercellular Adhesion Molecule 1 (ICAM1) Biomarker Activity (AID 2283003; active means hit-call score of the fitted dose curve at least 0.9, where 1 is the maximum; inactive means score below 0.9). Particulars: primary human endothelial cells (HUVEC); actives raise or lower the signal. The method in brief:
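Using DMSO as baseline, bidirectional curve fitting was applied to ICAM-1 ELISA signals from HUVEC in the 3C system, measured 24 h after compound addition.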

Test [4] has as its target human Retinoic Acid Receptor beta (RARb), RARB (gene 5915) (UniProt P10826). Kind of test: ATG_RARb_TRANS: Attagene TRANS-FACTORIAL HepG2 Assay for human Retinoic Acid Receptor beta (AID 2283004). The method in brief: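 HepG2, transient MRTU transfection, NR–Gal4 chimera, 24 h treatment; RT-PCR plus CE fluorescence detection of reporter mRNA; gain of signal vs DMSO.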
Test [5] addresses Retinoic acid receptor alpha (Homo sapiens) (UniProt P10276). Kind of test: ATG_RARa_TRANS: Attagene TRANS-FACTORIAL HepG2 Assay for human Retinoic Acid Receptor alpha (RARa) (AID 2283005). An outline of the steps: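 Reporter transcripts, measured by RT-PCR with fluorescent labeling and capillary electrophoresis after 24 h dosing, reflect activity of an exogenous human RARa–GAL4 fusion in transiently transfected HepG2. Fitted for increase relative to DMSO.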

Test [6] deals with Peroxisome proliferator-activated receptor gamma (Homo sapiens) (UniProt P37231). Kind of test: ATG_PPARg_TRANS: Attagene TRANS-FACTORIAL HepG2 Assay for human Peroxisome Proliferator-activated Receptor-gamma (PPARg) (AID 2283007). The method in brief: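 Chimeric NR-Gal4 transactivation is measured in transiently transfected HepG2 cells by reporter mRNA induction at 24 h. Detection uses RT-PCR with fluorescent labelling and capillary electrophoresis; DMSO defines baseline.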

In test [7] the target is Nuclear receptor subfamily 1 group I member 2 (Homo sapiens) (UniProt O75469). The test can be described thus: ATG_PXR_TRANS: Attagene TRANS-FACTORIAL HepG2 Assay for human Pregnane X Receptor (PXR) (AID 2283008). An outline of the steps:
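Multiplexed TRANS reporter panel in HepG2; this component tracks PXR-Gal4-driven reporter mRNA after 24 h dosing, measured by RT-PCR with capillary electrophoresis fluorescence, fitted against DMSO.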

For test [8], the target named is human Retinoic Acid Receptor gamma (RARg), RARG (gene 5916) (UniProt P13631). The test can be described thus: ATG_RARg_TRANS: Attagene TRANS-FACTORIAL HepG2 Assay for human Retinoic Acid Receptor gamma (RARg) (AID 2283009). An outline of the steps: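 Gain-of-signal relative to DMSO is reported from fluorescent capillary electrophoresis of RT-PCR reporter products. These came from HepG2 cells expressing transfected RARg-GAL4 chimeras with UAS reporters, harvested 24 h after dosing.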

Test [9] concerns the target human RAR-related Orphan Receptor beta (RORb), RORB (gene 6096) (UniProt Q92753). The test can be described thus: ATG_RORb_TRANS: Attagene TRANS-FACTORIAL HepG2 Assay for human RAR-related Orphan Receptor beta (RORb) (AID 2283010). An outline of the steps: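 Multiplexed transcription-factor reporter assay: HepG2 cells transiently carrying NR-Gal4/GAL4-UAS constructs, 24 h treatment, mRNA quantified by RT-PCR plus capillary electrophoresis fluorescence; activity scored as induction over DMSO.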

Test [10] addresses human RAR-related Orphan Receptor gamma (RORg), RORC (gene 6097) (UniProt P51449). Kind of test: ATG_RORg_TRANS: Attagene TRANS-FACTORIAL HepG2 Assay for human RAR-related Orphan Receptor gamma (RORg) (AID 2283011). An outline of the steps:
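Activity is scored as increase in GAL4-UAS reporter mRNA over DMSO, detected by fluorescent RT-PCR and capillary electrophoresis in HepG2 cells transiently expressing a RORg-Gal4 chimera, 24 h after dosing.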

For test [11], the target named is Retinoic acid receptor RXR-alpha (Homo sapiens) (UniProt P19793). Kind of test: ATG_RXRa_TRANS: Attagene TRANS-FACTORIAL HepG2 Assay for human Retinoid X Receptor alpha (RXRa) (AID 2283012). The method in brief: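 Chimeric NR-GAL4 trans-activation in HepG2, 24 h treatment; reporter transcripts quantified by fluorescence on capillary electrophoresis, analysed for upward change from DMSO.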

Test [12] deals with human Retinoid X Receptor beta (RXRb), RXRB (gene 6257) (UniProt P28702). Kind of test: ATG_RXRb_TRANS: Attagene TRANS-FACTORIAL HepG2 Assay for human Retinoid X Receptor beta (RXRb) (AID 2283013). An outline of the steps:
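After a 24 h incubation with test chemical, transfected HepG2 cells carrying NR-Gal4 fusions and GAL4-UAS reporter transcription units yield RNA whose reporter cDNA is FAM-labelled, HpaI-cut and sized by capillary electrophoresis; increases over DMSO are scored.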

Read-out in test [13]: E-selectin (Homo sapiens) (UniProt P16581)
The test can be described thus: BSK_3C_Eselectin: BioMAP Diversity Plus: 3C Assay for Eselectin Biomarker Activity (AID 2283015; active means hit-call score of the fitted dose curve at least 0.9, where 1 is the maximum; inactive means score below 0.9;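 further: cell surface E-selectin protein quantified by ELISA 24 h after dosing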). Particulars: primary human endothelial cells (HUVEC); actives raise or lower the signal. An outline of the steps:
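Human vascular endothelium from umbilical vein is exposed to test chemicals for 24 h. E-selectin levels are read by ELISA and compared with DMSO controls.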

Read-out in test [14]: Interleukin-1 alpha (IL1a), IL1A (gene 3552)
Kind of test: BSK_BE3C_IL1a: BioMAP Diversity Plus: BE3C Assay for Interleukin-1 alpha (IL1a) Biomarker Activity (AID 2283016; active means hit-call score of the fitted dose curve at least 0.9, where 1 is the maximum; inactive means score below 0.9). Particulars: primary human bronchial epithelial cells; actives raise or lower the signal. An outline of the steps: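 Measured in human lung primary bronchial epithelial cells: IL-1a by ELISA at 24 h after dosing, with bidirectional fitting against DMSO.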

Read-out in test [15]: Monocyte Chemoattractant Protein-1 (MCP1), CCL2 (gene 6347)
Kind of test: BSK_4H_MCP1: BioMAP Diversity Plus: 4H Assay for Monocyte Chemoattractant Protein-1 (MCP1) Biomarker Activity (AID 2283018; active means hit-call score of the fitted dose curve at least 0.9, where 1 is the maximum; inactive means score below 0.9). Particulars: primary human endothelial cells (HUVEC); actives raise or lower the signal. An outline of the steps:
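Primary human umbilical vein endothelium is exposed to chemical for 24 h before MCP-1 is assayed by ELISA. Concentration-response fitted bidirectionally relative to DMSO.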

A short description of test [16]: BSK_3C_Proliferation: Cell Proliferation Assessment in the BioMAP Diversity Plus: 3C Assay (AID 2283006; active means hit-call score of the fitted dose curve at least 0.9, where 1 is the maximum; inactive means score below 0.9;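 on AC50: potency may reflect either rise or fall in cell number versus DMSO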). Particulars: primary human endothelial cells (HUVEC). An outline of the steps:
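Measured here: sulforhodamine B (0.1%) staining of TCA-fixed sub-confluent umbilical vein endothelial cultures 48 h post-dosing, absorbance 560 nm. DMSO served as negative control and baseline; both signal gain and loss were modelled.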

The target of test [17] is human Thyroid Receptor alpha (THRa1), THRA (gene 7067) (UniProt P10827). Kind of test: ATG_THRa1_TRANS: Attagene TRANS-FACTORIAL HepG2 Assay for human Thyroid Receptor alpha (THRa1) (AID 2283014). The method in brief: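 First, HepG2 cells receive multiple GAL4-UAS reporter units and the chimeric receptor. They are then dosed for 24 h, after which RNA is reverse-transcribed, amplified, labelled, HpaI-cut and sized by capillary electrophoresis; gain relative to DMSO is scored.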

Read-out in test [18]: Monocyte Chemoattractant Protein-1 (MCP1), CCL2 (gene 6347)
Kind of test: BSK_3C_MCP1: BioMAP Diversity Plus: 3C Assay for Monocyte Chemoattractant Protein-1 (MCP1) Biomarker Activity (AID 2283017; active means hit-call score of the fitted dose curve at least 0.9, where 1 is the maximum; inactive means score below 0.9). The conditions noted are these: primary human endothelial cells (HUVEC); actives raise or lower the signal. An outline of the steps:
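Endothelial cells from human umbilical vein are dosed with chemical, cultured 24 h, then assayed for MCP-1 by ELISA; both increases and decreases are modelled against DMSO controls.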

Test [19] deals with human Peroxisome Proliferator-activated Receptor delta (PPARd), PPARD (gene 5467) (UniProt Q03181). The test can be described thus: ATG_PPARd_TRANS: Attagene TRANS-FACTORIAL HepG2 Assay for human Peroxisome Proliferator-activated Receptor delta (PPARd) (AID 2283002). An outline of the steps: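 Transient HepG2 transfection (multiple GAL4-UAS RTUs, chimeric receptor-Gal4); 24 h dosing; total RNA → oligo(dT) RT → PCR → 6-FAM primer extension → HpaI cut → CE. Positive direction vs DMSO.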

Sequence of Peroxisome proliferator-activated receptor gamma (Homo sapiens) (P37231 whole entry, looked up, the tested form may be a part): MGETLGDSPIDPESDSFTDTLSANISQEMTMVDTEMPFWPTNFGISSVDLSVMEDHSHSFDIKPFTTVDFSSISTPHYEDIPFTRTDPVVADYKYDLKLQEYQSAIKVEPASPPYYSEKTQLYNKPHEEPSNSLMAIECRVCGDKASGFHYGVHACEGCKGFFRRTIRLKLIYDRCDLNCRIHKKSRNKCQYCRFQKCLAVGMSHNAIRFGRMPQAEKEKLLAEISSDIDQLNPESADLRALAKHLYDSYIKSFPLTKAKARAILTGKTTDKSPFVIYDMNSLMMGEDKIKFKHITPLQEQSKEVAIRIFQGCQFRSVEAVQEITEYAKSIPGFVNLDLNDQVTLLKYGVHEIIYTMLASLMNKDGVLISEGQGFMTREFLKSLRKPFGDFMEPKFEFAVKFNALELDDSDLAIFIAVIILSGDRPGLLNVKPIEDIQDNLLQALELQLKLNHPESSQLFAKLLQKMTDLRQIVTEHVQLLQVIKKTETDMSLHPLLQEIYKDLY
Sequence of human RAR-related Orphan Receptor beta (RORb), RORB (gene 6096) (Q92753 whole entry, looked up, the tested form may be a part): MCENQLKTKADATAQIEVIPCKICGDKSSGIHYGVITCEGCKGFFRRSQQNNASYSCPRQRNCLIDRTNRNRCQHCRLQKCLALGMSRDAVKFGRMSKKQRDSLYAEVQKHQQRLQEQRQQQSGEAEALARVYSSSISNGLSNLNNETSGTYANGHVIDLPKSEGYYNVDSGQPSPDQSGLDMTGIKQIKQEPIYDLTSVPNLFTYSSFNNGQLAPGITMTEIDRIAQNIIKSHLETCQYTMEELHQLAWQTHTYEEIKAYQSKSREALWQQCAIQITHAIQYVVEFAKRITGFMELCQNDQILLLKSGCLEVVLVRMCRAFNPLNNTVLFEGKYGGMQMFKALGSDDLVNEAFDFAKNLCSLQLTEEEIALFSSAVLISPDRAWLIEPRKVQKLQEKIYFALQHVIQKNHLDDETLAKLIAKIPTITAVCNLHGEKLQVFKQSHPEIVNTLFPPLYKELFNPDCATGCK
Sequence of Nuclear receptor subfamily 1 group I member 2 (Homo sapiens) (O75469 whole entry, looked up, the tested form may be a part): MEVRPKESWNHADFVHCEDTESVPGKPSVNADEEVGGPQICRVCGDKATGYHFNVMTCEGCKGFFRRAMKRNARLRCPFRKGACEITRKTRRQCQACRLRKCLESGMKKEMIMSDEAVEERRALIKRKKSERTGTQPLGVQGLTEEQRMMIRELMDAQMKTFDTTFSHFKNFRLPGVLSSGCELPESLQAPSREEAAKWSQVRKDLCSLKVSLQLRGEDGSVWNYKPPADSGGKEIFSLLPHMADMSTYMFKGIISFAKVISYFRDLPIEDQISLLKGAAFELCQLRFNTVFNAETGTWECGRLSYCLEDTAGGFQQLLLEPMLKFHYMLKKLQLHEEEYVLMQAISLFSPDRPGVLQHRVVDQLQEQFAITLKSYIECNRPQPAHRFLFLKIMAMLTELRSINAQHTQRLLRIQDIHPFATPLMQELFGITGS
Sequence of Retinoic acid receptor RXR-alpha (Homo sapiens) (P19793 whole entry, looked up, the tested form may be a part): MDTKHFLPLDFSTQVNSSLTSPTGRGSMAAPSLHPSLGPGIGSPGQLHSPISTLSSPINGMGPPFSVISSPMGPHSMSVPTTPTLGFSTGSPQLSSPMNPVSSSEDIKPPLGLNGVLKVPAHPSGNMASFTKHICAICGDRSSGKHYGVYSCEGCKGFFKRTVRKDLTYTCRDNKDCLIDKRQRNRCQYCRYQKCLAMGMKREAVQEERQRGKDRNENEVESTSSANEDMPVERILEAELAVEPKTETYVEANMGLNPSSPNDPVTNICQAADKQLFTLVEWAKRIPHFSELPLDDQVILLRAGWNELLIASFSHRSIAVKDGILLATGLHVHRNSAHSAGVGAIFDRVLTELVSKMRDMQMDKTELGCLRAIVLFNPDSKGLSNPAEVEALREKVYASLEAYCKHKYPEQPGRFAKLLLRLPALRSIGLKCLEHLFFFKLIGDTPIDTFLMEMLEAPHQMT
Sequence of human Retinoid X Receptor beta (RXRb), RXRB (gene 6257) (P28702 whole entry, looked up, the tested form may be a part): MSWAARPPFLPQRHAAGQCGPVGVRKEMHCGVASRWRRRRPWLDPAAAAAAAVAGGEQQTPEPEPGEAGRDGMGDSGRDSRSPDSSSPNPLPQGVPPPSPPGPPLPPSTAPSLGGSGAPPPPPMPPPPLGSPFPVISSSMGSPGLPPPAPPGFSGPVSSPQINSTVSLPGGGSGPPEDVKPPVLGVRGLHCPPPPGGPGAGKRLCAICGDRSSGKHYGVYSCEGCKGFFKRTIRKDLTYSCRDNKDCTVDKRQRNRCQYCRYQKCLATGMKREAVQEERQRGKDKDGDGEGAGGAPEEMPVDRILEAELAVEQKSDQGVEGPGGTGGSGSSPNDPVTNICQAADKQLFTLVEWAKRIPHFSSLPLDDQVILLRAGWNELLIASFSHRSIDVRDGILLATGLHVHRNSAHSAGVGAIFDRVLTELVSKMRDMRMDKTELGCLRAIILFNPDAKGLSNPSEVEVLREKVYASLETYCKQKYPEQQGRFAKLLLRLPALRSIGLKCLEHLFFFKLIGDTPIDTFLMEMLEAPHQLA
Sequence of Retinoic acid receptor alpha (Homo sapiens) (P10276 whole entry, looked up, the tested form may be a part): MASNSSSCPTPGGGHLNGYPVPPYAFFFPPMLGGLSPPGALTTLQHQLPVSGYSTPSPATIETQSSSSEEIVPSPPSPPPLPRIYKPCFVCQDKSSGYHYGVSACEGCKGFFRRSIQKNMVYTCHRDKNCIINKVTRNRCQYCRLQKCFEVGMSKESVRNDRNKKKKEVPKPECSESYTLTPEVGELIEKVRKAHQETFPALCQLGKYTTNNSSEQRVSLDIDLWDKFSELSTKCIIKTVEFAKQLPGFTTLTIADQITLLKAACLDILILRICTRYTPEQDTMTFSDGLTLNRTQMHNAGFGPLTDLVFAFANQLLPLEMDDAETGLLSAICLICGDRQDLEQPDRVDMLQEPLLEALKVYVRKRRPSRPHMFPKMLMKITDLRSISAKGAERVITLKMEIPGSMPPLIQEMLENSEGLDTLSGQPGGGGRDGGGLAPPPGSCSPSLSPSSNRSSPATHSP
Sequence of human RAR-related Orphan Receptor gamma (RORg), RORC (gene 6097) (P51449 whole entry, looked up, the tested form may be a part): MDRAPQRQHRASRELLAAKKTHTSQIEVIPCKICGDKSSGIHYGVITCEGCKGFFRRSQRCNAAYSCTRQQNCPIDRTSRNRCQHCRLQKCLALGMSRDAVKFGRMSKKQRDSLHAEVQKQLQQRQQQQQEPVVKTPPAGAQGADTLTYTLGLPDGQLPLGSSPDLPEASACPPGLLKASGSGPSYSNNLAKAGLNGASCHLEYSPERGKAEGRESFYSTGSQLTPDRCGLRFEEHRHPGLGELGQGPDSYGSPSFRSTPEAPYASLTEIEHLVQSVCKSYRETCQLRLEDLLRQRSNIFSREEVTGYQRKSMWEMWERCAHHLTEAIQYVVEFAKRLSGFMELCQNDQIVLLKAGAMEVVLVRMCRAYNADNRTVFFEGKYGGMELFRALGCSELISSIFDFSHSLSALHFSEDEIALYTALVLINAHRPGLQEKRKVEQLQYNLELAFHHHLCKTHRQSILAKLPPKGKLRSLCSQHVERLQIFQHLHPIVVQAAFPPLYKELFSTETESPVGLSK
Sequence of E-selectin (Homo sapiens) (P16581 whole entry, looked up): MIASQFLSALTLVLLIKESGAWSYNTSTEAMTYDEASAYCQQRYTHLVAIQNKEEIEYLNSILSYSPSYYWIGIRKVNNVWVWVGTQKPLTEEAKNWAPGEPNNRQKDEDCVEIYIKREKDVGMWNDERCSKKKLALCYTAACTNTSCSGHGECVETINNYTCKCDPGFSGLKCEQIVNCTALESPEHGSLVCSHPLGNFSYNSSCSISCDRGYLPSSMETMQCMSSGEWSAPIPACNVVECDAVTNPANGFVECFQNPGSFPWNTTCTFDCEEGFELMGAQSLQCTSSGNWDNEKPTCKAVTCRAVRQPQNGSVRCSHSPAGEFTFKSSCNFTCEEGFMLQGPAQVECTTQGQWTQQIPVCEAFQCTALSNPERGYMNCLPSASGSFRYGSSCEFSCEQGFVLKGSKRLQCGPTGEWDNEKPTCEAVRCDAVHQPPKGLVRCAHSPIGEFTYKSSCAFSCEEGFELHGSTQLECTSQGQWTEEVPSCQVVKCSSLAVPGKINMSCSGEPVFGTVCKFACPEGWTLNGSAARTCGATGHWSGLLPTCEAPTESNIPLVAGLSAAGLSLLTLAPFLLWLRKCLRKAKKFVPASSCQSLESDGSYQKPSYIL
Sequence of human Retinoic Acid Receptor gamma (RARg), RARG (gene 5916) (P13631 whole entry, looked up, the tested form may be a part): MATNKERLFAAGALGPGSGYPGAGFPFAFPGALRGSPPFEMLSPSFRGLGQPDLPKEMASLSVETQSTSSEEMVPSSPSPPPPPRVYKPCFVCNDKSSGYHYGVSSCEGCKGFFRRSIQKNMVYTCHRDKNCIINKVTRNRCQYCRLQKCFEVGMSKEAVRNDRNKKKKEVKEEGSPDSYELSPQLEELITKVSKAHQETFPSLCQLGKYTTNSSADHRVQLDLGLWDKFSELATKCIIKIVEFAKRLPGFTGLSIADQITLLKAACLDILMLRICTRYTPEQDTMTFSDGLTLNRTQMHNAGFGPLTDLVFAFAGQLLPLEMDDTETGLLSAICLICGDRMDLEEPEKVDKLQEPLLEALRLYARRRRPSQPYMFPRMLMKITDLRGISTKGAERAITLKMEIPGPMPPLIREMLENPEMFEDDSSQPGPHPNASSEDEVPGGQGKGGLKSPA
Sequence of human Retinoic Acid Receptor beta (RARb), RARB (gene 5915) (P10826 whole entry, looked up, the tested form may be a part): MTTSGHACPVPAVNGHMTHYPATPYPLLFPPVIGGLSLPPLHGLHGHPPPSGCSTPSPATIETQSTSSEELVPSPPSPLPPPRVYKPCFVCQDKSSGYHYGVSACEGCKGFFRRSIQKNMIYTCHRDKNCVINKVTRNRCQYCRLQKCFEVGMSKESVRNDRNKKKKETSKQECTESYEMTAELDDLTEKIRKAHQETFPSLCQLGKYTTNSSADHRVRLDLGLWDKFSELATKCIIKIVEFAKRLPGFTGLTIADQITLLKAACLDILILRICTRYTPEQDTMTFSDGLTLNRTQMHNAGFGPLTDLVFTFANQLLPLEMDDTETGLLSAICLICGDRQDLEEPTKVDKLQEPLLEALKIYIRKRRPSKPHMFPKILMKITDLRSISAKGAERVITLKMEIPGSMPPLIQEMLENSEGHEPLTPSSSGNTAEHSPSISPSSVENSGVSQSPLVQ

One may read the AC50 as the concentration giving half of the maximal activity seen. As to `CC1(C)C(C=C(Cl)Cl)C1C(=O)OC(C#N)c1cccc(Oc2ccccc2)c1` (stereo unspecified), the result in [1], in test [2], in test [3], in test [4], in [5] and in test [8] was inactive. Also, the result in [9], in test [10], in test [11], in test [12], in test [13] and in test [14] was inactive. Further, the results for the half-maximal activity concentration (AC50) in test [6], in [7] and in [15] were 17.9 µM (active), 9.82 µM (active) and 9.17 µM (active), respectively.
As to `CCOP(=S)(OCC)Oc1nc(Cl)n(C(C)C)n1`, the outcome in test [1], in [2], in [3], in [4], in test [5] and in test [16] was inactive. The compound was called inactive in test [6], in [9], in test [10], in test [12], in test [17] and in test [13]. For the same compound, the result in test [14], in [18] and in [15] was inactive. Further, the half-maximal activity concentration (AC50) in test [7] is 2.39 µM (active).
Regarding `CCCC(=NOCC)C1=C(O)CC(CC(C)SCC)CC1=O` (stereo unspecified), the result in [1], in [2], in test [19], in [3], in test [4] and in test [5] was inactive. For the same compound, the outcome in test [16], in test [6], in [7], in [8], in [9] and in test [11] was inactive. For the same compound, the result in [13], in test [14] and in test [15] was inactive.
`Nc1c(Cl)c(F)nc(OCC(=O)O)c1Cl`: the outcome in test [1], in test [2], in [3], in test [4], in test [5] and in test [16] was inactive. Besides, the compound was classed as inactive in [6], in test [7], in [8], in [9], in test [11] and in test [12]. The result in test [13], in [14], in [18] and in test [15] was inactive.
Turning to `Cc1c(COC(=O)[C@@H]2[C@H](/C=C(\Cl)C(F)(F)F)C2(C)C)cccc1-c1ccccc1`, the result in test [1], in [2], in test [19], in test [3], in test [4] and in [5] was inactive. The outcome in test [6], in test [7], in test [8], in test [9], in test [10] and in [11] was inactive. In addition, the compound was called inactive in test [12], in test [17], in test [13], in test [14], in test [18] and in [15]. The AC50 in test [16] was 12.7 µM (active).

These data come from PubChem BioAssay (EPA / NIEHS).
